# Results filed as inconclusive are left out. Values without a mark were called inactive. The source made the active and inactive calls. The call rests on the fitted dose curve; in most records, active means well fitted cell-killing curve with a large enough effect; inconclusive means small, poorly fitted or top-dose-only effect, or effect the other way; inactive means no such curve, though single readings can be large or run the other way.
# System: C33A
# Assay: Confirmatory qHTS for gynecologic anti-cancer compounds from libraries of approved drugs and bioactive compounds; further: nearly all actives have a fitted effect of over 55% in size
# Settings: gynecologic cancer cell panel viability, ATPlite luminescence, 48 h; series mostly up to 57.6 µM; activity change, negative = viability loss: at the top concentration
# Method in brief: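 Cells (1,000/well) were plated, left 16 h at 37 C/5% CO2, then given compound at 11 concentrations (1:3) from 57.5 uM to 0.977 nM for 48 h. ATPlite luminescence after 15 min at room temperature gave IC50 values.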
# On the % scale 0 is the no-effect control and ±100 the full control effect; potency means the concentration at half of the fitted maximal effect.
SMILES,Potency,"activity change, negative = viability loss"
COCCOc1nc(-c2ccc(Cl)c(Cl)c2)n(-c2ccc(NC(=O)CCl)cc2)n1,4.32 µM (active),–
CN(C)C/C=C/C(=O)Nc1cc2c(Nc3ccc(F)c(Cl)c3)ncnc2cc1OC1CCOC1 (configuration not stated),6.85 µM (active),–
N#CC1(c2cccc(C(=O)Nc3cc(Oc4ccc5nc(NC(=O)C6CC6)sc5n4)ccc3F)c2Cl)CC1,–,-24.7%
CN(Cc1cnc2nc(N)nc(N)c2n1)c1ccc(C(=O)N[C@@H](CCC(=O)O)C(=O)O)cc1,–,14.3%
Cc1cncc2cccc(S(=O)(=O)N3CCCN(C(=O)CN)C[C@@H]3C)c12,–,8.41%
O=C(CCCCCCC(=O)Nc1ccccc1)NO,3.43 µM (active),–
COc1cc2c(cc1-c1c(C)noc1C)ncc1[nH]c(=O)n(C(C)c3ccccn3)c12 (configuration not stated),–,-3.53%
CC(C)n1nc(-c2cc3cc(O)ccc3[nH]2)c2c(N)ncnc21,3.06 µM (active),–
Cc1ccn(-c2ccc(-c3ncco3)cc2)c(=O)c1-c1ccc2nc(N)ncc2c1,–,-9.79%
Cc1nc(N)nc(N)c1-c1ccc(Cl)c(Cl)c1,0.172 µM (active),–
CC(C)C[C@H](NC(=O)[C@@H](NC(=O)c1cccc(-c2ccccc2)n1)[C@@H](C)O)B(O)O,0.385 µM (active),–
OCc1ccc(-c2ccc(-c3ccc(CO)s3)o2)s1,–,-12.9% [at 19.5 µM]
Cc1cc(SCc2sc(-c3ccc(C(F)(F)F)cc3)nc2C)ccc1OCC(=O)O,–,-0.815%
CCCCc1oc2ccccc2c1C(=O)c1cc(I)c(OCCN(CC)CC)c(I)c1,70.8 µM (active),–
NC(=O)Nc1cc(-c2cccc(F)c2)sc1C(=O)NC1CCCNC1 (configuration not stated),0.485 µM (active),–
N=C(N)c1ccc(OCCCCCOc2ccc(C(=N)N)cc2)cc1,–,-15.8%
CC(C)C[C@H](NC(=O)[C@H](Cc1ccccc1)NC(=O)c1cnccn1)B(O)O,0.153 µM (active),–
